Screening results: PubChem, National Center for Advancing Translational Sciences (NCATS)
Compounds with a hit are over-represented: about 2.8% of the library has one in this group of screens.
Pol beta inh: qHTS Assay for Inhibitors of DNA Polymerase Beta; P06746; Pol beta primer extension/strand displacement, fluorescence kinetic; Potency, µM (titrated, usually from 114 µM), inactives show top-dose activity change, negative = inhibition, most hits filed as inhibitors; 340,000 compounds, 1.3% hits; AID 485314, 2010; further: potency means the concentration at half of the fitted maximal effect; on the % scale 0 is the no-effect control and ±100 the full control effect
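Preincubation: enzyme (10 nM) with compound, 15 min, RT. Reaction: substrate added to 50 nM final. Reads: 0 and 10 min. Analysis: normalized, Hill fit.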
WRN inhibitor: qHTS for Inhibitors of WRN Helicase; Bifunctional 3'-5' exonuclease/ATP-dependent helicase WRN (Homo sapiens), Q14191; WRN helicase unwinding, fluorescent forked duplex, kinetic; Potency, µM (titrated, usually from 114 µM), without a hit: at the highest dose activity change, negative = inhibition, hits mostly inhibitors; 360,000 compounds, 0.46% hits; further: potency means the concentration at half of the fitted maximal effect; on the % scale 0 is the no-effect control and ±100 the full control effect; nearly all actives have a fitted effect of over 55% in size
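Screening of the MLSMR collection measured strand separation of a quenched forked DNA duplex (100 nM) by 20 nM WRN with 2 mM ATP, all final. Compounds were preincubated with enzyme 15 min at room temperature.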
Pol iota inh: qHTS for Inhibitors of Polymerase Iota | Pol iota fluorescent replication assay, 10 min | Potency, µM (highest dose often 115 µM), for inactives: at the top dose activity, negative = inhibition, hits mostly inhibitors | 390,000 compounds, 1% hits; further: potency means the concentration at half of the fitted maximal effect
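Fluorescent replication assay read twice, at 0 min and 10 min after adding 50 nM (final) substrate. Enzyme (10 nM) and compounds were first incubated 15 min at room temperature; enzyme-free buffer wells were negative controls.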
PI5P4Ka inh: qHTS for Inhibitors of phosphatidylinositol 5-phosphate 4-kinase (PI5P4K); Phosphatidylinositol 5-phosphate 4-kinase type-2 alpha (Homo sapiens), P48426; PI5P4Kalpha enzyme, ADP-Glo luminescence, 60 min; active compounds read low; max response, %; 330,000 compounds, 1.2% hits; active means max response of -50% or lower; inconclusive means between -30% and -50%; inactive means -30% or higher; further: value at the top dose of about 77 µM; on the % scale 0 is the no-effect control and ±100 the full control effect
Target sequence (P48426 whole entry, looked up): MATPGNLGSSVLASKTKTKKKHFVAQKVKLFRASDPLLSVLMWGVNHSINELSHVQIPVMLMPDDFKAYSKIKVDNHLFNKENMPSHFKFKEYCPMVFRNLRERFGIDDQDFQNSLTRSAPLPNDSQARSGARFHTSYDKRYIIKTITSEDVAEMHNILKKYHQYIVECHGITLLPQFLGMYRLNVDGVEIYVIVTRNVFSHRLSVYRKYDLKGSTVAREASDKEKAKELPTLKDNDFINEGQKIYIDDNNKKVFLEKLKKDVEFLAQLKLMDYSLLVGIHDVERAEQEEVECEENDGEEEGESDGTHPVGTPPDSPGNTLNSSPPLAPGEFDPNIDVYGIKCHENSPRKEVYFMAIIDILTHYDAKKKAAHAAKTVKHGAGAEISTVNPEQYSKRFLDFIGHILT
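PI5P4Kalpha ADP-Glo assay; 5 microM ATP final; 60 min RT reaction; HEPES pH 7.4/EGTA/CHAPS, 5% DMSO; controls lacking substrate or enzyme; luminescent end-point.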
POLH inh: qHTS for Inhibitors of Polymerase Eta. recombinant Pol eta, fluorescent DNA replication assay. 390,000 compounds, 1.2% hits. AID 588591, 2011. Potency, µM (series often up to 114 µM), without a hit: at the top dose activity change, negative = inhibition, hits mostly inhibitors. DNA polymerase eta (Homo sapiens), Q9Y253; further: potency means the concentration at half of the fitted maximal effect; on the % scale 0 is the no-effect control and ±100 the full control effect
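Pol eta at 10 nM preincubated with compounds 15 min at room temperature; reaction started with fluorescent substrate (50 nM final) and read kinetically at 0 and 10 min.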
Pol kappa inh: qHTS for Inhibitors of Polymerase Kappa; DNA polymerase kappa (Homo sapiens), Q9UBT6; purified Pol kappa, fluorescent DNA synthesis assay, 10 min; Potency, µM (series often up to 107 µM), for the others: at the highest dose activity, negative = inhibition, usual class: inhibitors; 400,000 compounds, 0.53% hits; further: potency means the concentration at half of the fitted maximal effect; on the % scale 0 is the no-effect control and ±100 the full control effect
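Enzyme at 10 nM met test compounds for 15 min at room temperature. Substrate addition (50 nM final) began the reaction, which was monitored by fluorescence at 0 and 10 min.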
* marks the source's active call; other numbers are inactive results; i = inactive; ? = inconclusive; . = no result shown; [ ] = remark or other dose. Unless noted, the call rests on the fitted dose curve; in most records, active means well fitted curve in the direction sought with a large enough effect; inconclusive means small, poorly fitted or top-dose-only effect, or another doubt; inactive means no such curve, though single readings can be large; an effect the other way counts as inactive or inconclusive.

SMILES	Pol beta inh	WRN inhibitor	Pol iota inh	PI5P4Ka inh	POLH inh	Pol kappa inh
CCCCn1c(N)c(N(CCOC)C(=O)c2ccc3c(c2)OCCO3)c(=O)[nH]c1=O	.	-1.8%	20.6%	7.9	-13.0%	-4.1%
CCn1cc(C(=O)N2CCCC(C(=O)c3cccc(C(F)(F)F)c3)C2)cn1 (stereo not drawn)	.	5.4%	.	-0.4	-9.7%	.
O=C(NNC(=O)c1ccccc1Cl)c1ccccc1Cl	89.1µM*	-1.5%	27.1%	4.2	-22.1%	-1.3%
CC(=O)c1ccccc1NS(=O)(=O)c1cccc2nsnc12	25.1µM*	-3.9%[11.6 µM]	44.7µM*	?	50.1µM*	79.4µM*
S=c1[nH]nc(Nc2ccc(Cl)cc2)s1	?	-8.8%	?	-73.5*	-3.3%	1.1%
N#Cc1c(-c2ccco2)cc(-c2ccccn2)nc1N	?	-42.9%	?	-66.5*	?	-31.8%
O=Cc1cc(N=Nc2ccc(S(=O)(=O)O)cc2)ccc1O	.	?	?	-76.2*	-22.5%	?
Cc1nn(CC(=O)N(C)Cc2ccc(F)cc2)c(C)c1[N+](=O)[O-]	0.178µM*	4.1%	11.0%	-3.8	-7.2%	0.3%
NS(=O)(=O)c1cccc(NC(=O)CSc2nnc(-c3ccncc3)n2C2CC2)c1	.	-6.4%	-8.4%	-19.7	-16.0%	7.5%
COc1cc2c(cc1OC)-c1c(oc3cc(O)cc(O)c3c1=O)CO2	.	.	.	.	.	31.6µM*
Cc1cc(C(=O)CSc2nnc(-c3ccco3)o2)c(C)n1C	.	-4.0%[11.6 µM]	35.5µM*	-9.4	-6.1%	?
COc1ccc(-c2onc(C)c2C)cc1S(=O)(=O)N1CCc2ccccc21	7.7%	.	-0.3%	.	-14.7%	-15.2%
Cc1ccc(-c2cc(C(=O)N/N=C/c3c[nH]c4ccccc34)n[nH]2)o1	28.2µM*	-15.3%	?	-23.1	-14.7%	?
CC1=Nc2cccc([N+](=O)[O-])c2NC(=O)C1	2.4%	-4.2%	18.5%	-0.8	-17.7%	3.3%
Cc1ccc2nc(CN3CCN(S(=O)(=O)c4ccc(F)cc4)CC3)oc2c1	-0.1%	.	-9.7%	.	-12.4%	-11.4%[60.1 µM]
Cc1cccc(N2CCN(c3ccc(C(=O)O)cc3NC(=O)c3cccc(Cl)c3)CC2C)c1 (stereo not drawn)	31.6µM*	.	-15.8%	.	-0.5%	-7.3%
CCOc1ccc(N=Cc2ccc([N+](=O)[O-])cc2)c(O)c1	.	1.0%	.	-12.9	-3.8%	.
Cc1ccc(C(=O)n2ncn(C)c2=S)cc1	5.7%	0.5%	58.6%	-63.4*	-13.0%	-4.4%
O=C(Nc1cc(OC(=O)C(F)(F)F)c2nonc2c1OC(=O)C(F)(F)F)C(F)(F)F	.	.	-5.2%	.	.	-17.1%
CCc1ccc(C(=O)C(C)OC(=O)C2COc3ccccc3O2)cc1 (stereo not drawn)	-1.3%	0.1%	14.8%	6.5	-31.4%	-20.0%
O=C1CCCC(O)=C1N=Nc1c(Cl)cc(C(F)(F)F)cc1Cl	?	79.4µM*	79.4µM*	?	-16.5%	?
CCCN(C(=O)c1cc2c(s1)-c1ccccc1SC2)c1ccccc1F	-21.3%	.	-4.2%	.	.	-7.3%
COc1ccc(Cc2c(C3CCCCC3)nc3ccc(Cl)cn23)c(C)c1	.	-10.0%	.	3.4	.	.
COc1cc(/C=C2/C(=O)NN(c3ccc(Cl)cc3)C2=O)ccc1OC(=O)c1ccco1	?	39.8µM*	-18.8%	?	28.2µM*	-22.3%
Cn1c(SCC(=O)NCc2ccco2)nnc1-c1ccc(S(=O)(=O)N2CCOCC2)cc1	?	-27.3%	100µM*	.	?	-24.0%
SMILES	Pol beta inh	WRN inhibitor	Pol iota inh	PI5P4Ka inh	POLH inh	Pol kappa inh
O=C1N(Cc2cccc(C(F)(F)F)c2)c2ccccc2S(=O)(=O)N1c1cccc(Cl)c1	-0.4%	.	20.8%	.	?	-4.3%[60.1 µM]
C=Nc1ccc(/C=C/c2ccnc3ccccc23)cc1	.	.	30.1%	.	.	-18.8%
NC(=O)c1cc[n+](CC2=C(C(=O)O)N3C(=O)[C@@H](NC(=O)C(c4ccccc4)S(=O)(=O)[O-])[C@H]3SC2)cc1 (stereo partly drawn)	-20.7%	.	0.794µM*	-96.6*	-99.6%	1µM*
CSc1ccc(/C=C2\C=Cc3ccc([N+](=O)[O-])cc32)cc1	.	.	29.3%	.	.	-21.8%
CC1CCCN(S(=O)(=O)c2ccc(NC(=O)c3nc(SC(C)C)ncc3Cl)cc2)C1 (stereo not drawn)	-4.4%	.	17.0%	.	-11.2%	-13.5%
Fc1ccc(-c2cc(-c3nc(-c4ccccc4)no3)[nH]n2)cc1	-20.1%	.	-19.5%	.	-20.5%	-13.3%
CC(=O)N1CCOc2cc(S(=O)(=O)NCc3ccc(C)cc3)c(C)cc21	11.2%	.	11.7%	.	-0.9%	0.1%
COc1ccc(Nc2cc(C)nc(N3CCOCC3)n2)cc1	24.0%	-8.4%	31.6µM*	-1.0	3.9%	-10.3%
Cc1cc(C)c2nc(-c3ccccn3)cc(C(=O)NCc3cc(C)n(C)n3)c2c1	39.8µM*	-4.0%	17.4%	-7.8	-10.2%	0.5%
Cc1[nH]n(C(N)=S)c(=O)c1N=Nc1cccc(C(F)(F)F)c1	16.7%	-14.6%	136.8%	-3.5	-3.2%	-1.3%
CCOc1cccc2cc(-c3nnc(Nc4ccc(F)c(Cl)c4)s3)c(=O)oc12	29.5%	.	29.6%	.	-8.7%	-5.5%[60.1 µM]
COc1cc(/C=C2/C(=O)NN(c3ccc(Cl)cc3)C2=O)cc(OC)c1O	-25.1%	-25.8%	?	-3.0	-4.7%	-6.8%
CCOc1ccc(-c2nnc(SCC(=O)Nc3ccc4c(c3)c3ccccc3n4CC)n2N)cc1	39.8µM*	-18.7%[57.1 µM]	50.1µM*	-5.4	?	-36.7%
Cc1nc(C)c(-c2csc(Nc3ccc(O)c(C(=O)O)c3)n2)s1	-23.5%	-34.8%	72.0%	-74.5*	?	-5.6%
COc1cc(NC(=S)NCCC(c2ccccc2)c2ccccc2)cc(OC)c1	29.9%	39.8µM*	89.1µM*	12.5	?	?
